# High-throughput results as filed in PubChem.
# Compounds with a hit are over-represented: about 3.3% of the library has one in this group of screens.
# PRMT1 inh – inhibitors of human PRMT1. recombinant PRMT1, activity-based probe fluorescence polarization. Q99873. inhibition, % at 2.79 µM. 370,000 tested, 1.3% active;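 active = inhibition above about 21% made by adding two undisclosed values, limit read from the data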
# UHRF1 binding – UHRF1 methyl-DNA binding inhibition | Q96T88 | UHRF1 binding to methylated oligo, TR-FRET | inhibition, % at 4.4 µM | 370,000 tested, 0.75% active | AID 687016; in the data active = inhibition above about 21%;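 also: UHRF1 SRA domain binding a hemimethylated CpG hairpin DNA probe; 0% = median of test compound wells and 100% = reference inhibitor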
# Target sequence (Q96T88 whole entry, looked up, the tested form may be a part): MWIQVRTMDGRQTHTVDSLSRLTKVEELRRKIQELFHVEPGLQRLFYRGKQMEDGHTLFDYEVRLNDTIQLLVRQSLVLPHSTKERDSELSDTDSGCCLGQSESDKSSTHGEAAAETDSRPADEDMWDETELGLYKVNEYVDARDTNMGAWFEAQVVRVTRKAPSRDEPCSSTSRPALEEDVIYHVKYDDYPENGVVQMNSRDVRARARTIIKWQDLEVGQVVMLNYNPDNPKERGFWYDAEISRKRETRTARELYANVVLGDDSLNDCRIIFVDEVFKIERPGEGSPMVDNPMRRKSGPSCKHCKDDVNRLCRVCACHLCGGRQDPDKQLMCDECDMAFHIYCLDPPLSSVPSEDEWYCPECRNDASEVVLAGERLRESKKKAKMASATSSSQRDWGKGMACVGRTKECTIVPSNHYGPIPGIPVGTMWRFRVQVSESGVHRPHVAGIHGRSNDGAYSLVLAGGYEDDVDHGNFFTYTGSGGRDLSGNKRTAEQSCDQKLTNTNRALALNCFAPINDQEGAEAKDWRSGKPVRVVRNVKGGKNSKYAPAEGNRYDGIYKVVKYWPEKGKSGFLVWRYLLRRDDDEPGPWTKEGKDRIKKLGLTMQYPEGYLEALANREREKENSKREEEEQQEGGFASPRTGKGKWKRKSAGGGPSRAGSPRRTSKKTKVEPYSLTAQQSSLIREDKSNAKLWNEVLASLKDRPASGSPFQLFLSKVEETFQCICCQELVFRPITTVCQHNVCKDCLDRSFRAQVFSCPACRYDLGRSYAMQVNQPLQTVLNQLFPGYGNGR
# M18AAP inhibitor – blocks P. falciparum M18 aspartyl aminopeptidase. 290,000 tested, 1.2% active. recombinant PfM18AAP, H-Glu-NHMec fluorogenic cleavage. AID 1822. inhibition, % at 7.35 µM;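 active = inhibition above the campaign mean inhibition over all tested compounds plus 3 SD, cut at about 28% in these data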;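 also: 0% = plate median of test compound wells and 100% = 2 mM ZnCl2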
# MBD2 DNA inh – inhibitors of human MBD2 binding to methylated oligonucleotide; inhibition, % at 4.4 µM; Q9UBB5; AID 686964; TR-FRET; 370,000 tested, 0.31% active; in the data active = inhibition above about 13%
# PfGluPho inh – PfG6PD (Plasmodium falciparum) enzyme inhibition. PfGluPho enzyme, NADPH resazurin-diaphorase fluorescence. inhibition, % at 20 µM. 350,000 tested, 0.78% active. AID 504690;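 active = inhibition reaching at least a set limit at 20 µM in the primary screen, cut at about 59% in these data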;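 also: 0% = DMSO wells with substrate and 100% = DMSO wells lacking glucose-6-phosphate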
# PRMT1 confirm – PRMT1 (human) inhibition, FP confirmation. 3,300 tested, 42% active. AID 687036. inhibition, % at 2.79 µM. shares compounds with PRMT1 inh. recombinant His-PRMT1, activity-based probe fluorescence polarization;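 active = mean inhibition across replicates above the hit cutoff derived for the earlier primary screen, cut at about 22% in these data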
# * = called active by the depositor; . = no result shown.
SMILES,PRMT1 inh,UHRF1 binding,M18AAP inhibitor,MBD2 DNA inh,PfGluPho inh,PRMT1 confirm
Cn1c(=O)c(NC2CCCCC2)c2c3c(cccc31)C(=O)c1ccccc1-2,77.2*,-8.9,-3.0,0.1,-10.2,40.5*
CCC(C)(C)NC(=O)c1cc(S(=O)(=O)N2CCc3ccccc32)cn1C,26.3*,2.8,-4.9,5.4,16.2,3.6
O=C(/C=C/c1ccc([N+](=O)[O-])cc1)/C=C/c1ccco1,39.7*,17.1,2.6,10.4,.,59.8*
Oc1ccc(C(=S)N2CCN(c3cccc(Cl)c3)CC2)cc1,29.4*,8.1,21.1,2.4,37.4,3.1
CCCN1C(=O)/C(=C/c2ccc(C)o2)NC1=S,.,.,14.5,.,.,.
COc1ccc(C=NN(C)C(=O)Nc2cccc(Cl)c2)cc1OC,0.6,-0.2,.,0.2,.,.
Cc1c(CCCC(=O)O)sc(N)c1C(=O)c1cccc(C(F)(F)F)c1,31.4*,0.0,.,3.2,21.3,11.3
O=[N+]([O-])c1cc(-c2ccc(/C=N/c3nc4ccccn4c3-c3ccco3)o2)ccc1Cl,40.8*,-0.5,16.2,-6.6,27.5,0.8
O=C1/C(=C/c2ccccn2)SC(=S)N1Nc1ncc(C(F)(F)F)cc1Cl,34.1*,-5.5,.,-4.6,46.9,18.8
O=C1N/C(=C/c2ccc(N3CCOCC3)o2)C(=O)N1c1cccc(Cl)c1,29.9*,-1.8,0.9,-5.1,38.9,-6.5
COc1ccc(OC)c(-n2c(=S)[nH]c3cc(C(=O)N(C)Cc4ccccc4)ccc3c2=O)c1,0.3,4.6,3.4,-0.7,12.7,.
Cc1cc(C)nc(SCSc2nc(C)cc(C)n2)n1,-1.4,2.9,-0.9,-3.3,-13.7,.
O=C(NCc1ccccn1)c1cccc(S(=O)(=O)Nc2ccc(SC(F)F)cc2)c1,78.0*,4.2,.,1.2,-6.0,40.4*
Nc1ccc2nc(-c3ccccc3)[nH]c2c1,2.5,2.4,18.3,-3.9,9.5,.
N#CCc1c(C#N)c(N)nc(N2CCN(C=O)CC2)c1C#N,35.5*,-1.8,-18.4,2.6,1.5,-3.3
O=C(/C=C/c1ccccc1)c1ccccc1,-3.0,5.1,19.6,-2.8,21.2,.
O=C(Nc1cccc([N+](=O)[O-])c1)Nc1cccc([N+](=O)[O-])c1,0.8,4.5,-1.8,4.9,31.8,.
Cc1ccc(-c2cc(C(=O)N3CCN(c4ccc(F)cc4)CC3)c3ccccc3n2)o1,7.2,0.4,-37.3,-1.9,15.8,.
COc1ccc(OC)c(C2CC(=O)N3CN(c4ccccc4F)CSC3=C2C#N)c1 (stereo not drawn),32.7*,-0.7,28.3*,-2.3,53.0,21.6*
CCCn1nc2cc(C(=O)NCc3ccc(OC(F)(F)F)cc3)ccc2c1OCC,-0.8,-0.4,1.3,-0.1,19.5,.
C=CCOc1c(Br)cc(CNc2ccc3[nH]c(=O)[nH]c3c2)cc1OCC,30.1*,-2.4,-16.7,2.8,49.4,14.7
Cc1ccc2nc(-c3ccc(NC(=O)CSc4nnc(-c5ccccc5)n4Cc4ccco4)cc3)sc2c1,25.0*,1.3,.,10.3,.,18.8
Cc1ccccc1-c1ccc2c(c1)[C@@H]1C[C@H](N(C)C(=O)Nc3ccccc3)[C@H]([C@H](C)O)CN1CC2,3.4,5.5,.,2.8,.,.
COC(=O)C1CCN(C(=O)c2ccc3nccnc3c2)CC1,26.1*,-1.1,-2.0,2.2,1.5,3.9
Cc1cccc(C(=O)Oc2ccccc2C(=O)N2CCOCC2)c1,9.2,19.7,-8.7,10.0,4.6,.
SMILES,PRMT1 inh,UHRF1 binding,M18AAP inhibitor,MBD2 DNA inh,PfGluPho inh,PRMT1 confirm
O=C(O)c1ccc(CSc2nnnn2-c2ccc(F)cc2)cc1,-5.7,-2.8,-1.4,-0.8,-13.3,.
Cn1c(CC2C(=O)Nc3ccc(Br)cc32)nc2ccccc2c1=O (stereo not drawn),-0.5,-6.2,-4.0,1.2,8.9,.
COc1ccc(CCC(=O)Nc2ccc(C)c(S(=O)(=O)N(C)C)c2)cc1OC,-0.1,0.6,-3.1,-2.9,-2.1,.
Cc1ccc(C)c(NC(=O)C2CCCN2S(=O)(=O)c2cccnc2)c1 (stereo not drawn),-1.5,3.5,.,-2.6,.,.
O=C(CCc1c[nH]c2ccccc12)Nc1ccc(Nc2cccnc2)cc1,-2.3,1.5,.,-3.5,.,.
NC(=O)C1CCN(C2CC(=O)N(c3ccc(F)c(Cl)c3)C2=O)CC1 (stereo not drawn),29.9*,1.2,-0.3,-0.1,-15.0,9.2
Cc1ccc(S(=O)(=O)CCC(=O)NCCc2ccc(Cl)cc2)cc1,-4.3,-1.6,2.4,0.4,-12.6,.
COC(=O)C1=CC(=O)N2CCN=C2S1,-0.1,-1.5,.,1.0,.,.
CCOC(=O)c1c(-c2ccc(C)o2)csc1NC(=O)CN1CCCCC1,43.4*,-2.1,-41.8,-5.3,9.0,9.0
CC(=O)Nc1ccc(SCC(=O)NC(=O)c2ccc(S(=O)(=O)N(C)C)cc2)cc1,50.2*,-1.3,.,4.0,11.8,42.6*
COc1ccccc1Cc1c(-c2ccccc2)nc2ccc(C)cn12,-0.8,14.8,.,3.6,.,.
O=S(=O)(O)c1cc(O)c(N=Nc2ccc(O)cc2O)c2ccccc12,43.8*,11.7,.,-7.2,8.0,42.7*
COc1cc(C2CC(=O)N3CN(c4ccccc4C)CSC3=C2C#N)cc(OC)c1OC (stereo not drawn),38.5*,-4.5,33.5*,-2.5,.,45.8*
COC(=O)[C@]12C[C@H](CC(=O)N3CCC(c4ccccc4)CC3)C(=O)N(CCC3=CCCCC3)C1=C[C@H](C(C)C)O[C@@H]2C1CC1,1.0,1.7,.,-3.9,.,.
CC1CCN(c2nc(-c3ccco3)c3c(c2C#N)CC(C)(C)OC3)CC1,28.1*,-4.3,-0.3,-0.4,33.5,24.1*
Cc1cccc(N2C(=O)CC(N3CCC(c4nc5ccccc5[nH]4)CC3)C2=O)c1 (stereo not drawn),47.3*,0.4,-119.3,-0.5,-0.2,3.0
O=C(CSc1nnc(-c2cc3ccccc3cc2O)n1Cc1ccco1)N1CCc2ccccc2C1,32.3*,0.2,-18.9,-2.0,-9.6,5.0
CCOC(=O)c1c(-c2ccc(C)o2)csc1NC(=O)CN1CCN(CC)CC1,78.6*,0.5,-32.6,4.7,33.2,2.9
O=C(Cn1cncn1)NCc1ccccc1Br,-2.1,-1.6,1.1,1.7,-16.3,.
COc1ccc(C=C2C(=O)OC(C)(C)OC2=O)cc1OC,5.9,1.4,-5.1,0.5,-13.0,.
O=C(NCc1ccncc1)c1cccc(S(=O)(=O)Nc2ccc(SC(F)F)cc2)c1,63.9*,-0.7,.,3.4,-15.4,56.5*
CCOC(=O)CC[C@@H]1CC[C@]2(CCCN(Cc3ccc(OC)cc3)C2)O1,-5.7,2.0,.,-1.5,.,.
COc1ccc(CN2C(=O)[C@@](O)(c3cccn3C)c3cc(F)ccc32)cc1,1.4,-1.9,.,-1.1,.,.
Cc1ccc(C(=O)COC(=O)c2cnccn2)cc1,-0.9,-2.2,-4.9,-0.6,1.1,.
C=C1C(=O)C23C(O)C1CCC2C12CCCC(C)(COC(C)=O)C1C(O)C3(O)OC2 (stereo not drawn),30.9*,2.0,.,3.1,56.0,32.5*
CC(=O)c1ccc(O)c(CSc2nncn2C)c1,-0.1,-2.1,-0.6,0.1,20.7,.
CCOC(=O)C1=C(C)OC(N)=C(C#N)C1c1ccsc1 (stereo not drawn),.,.,3.1,.,-34.8,.
CC(=O)n1cc(Nc2ccc([N+](=O)[O-])cc2)c2ccccc21,0.1,-4.0,-2.5,-3.6,10.6,.
CCN1C(=O)N/C(=C/c2ccc(C)o2)C1=O,55.5*,-2.5,-3.8,-8.5,-4.7,8.8
COc1ccc(/C=N\NC(=O)c2ccc(F)cc2)cc1COc1cc(F)ccc1[N+](=O)[O-],2.1,-4.0,-13.8,-0.6,-14.0,.
